# According to PubChem BioAssay:
# Several values for one entry are separate records, joined by “and”; a condition that tells them apart may be missing. Identical values can stand only once. Activity calls are given as the source filed them. Rule as the data show it, unless noted: active = inhibition above about 80%; inactive = the rest. Non-standard residues stand in square brackets, D forms with d. Residues, ends and D or L forms follow the SMILES beside them. Dolaproine = CO[C@@H]([C@@H]1CCCN1)[C@@H](C)C(=O)O; Dil = CC[C@H](C)[C@H](NC)[C@@H](CC(=O)O)OC; NMeV = CN[C@H](C(=O)O)C(C)C
# Assays:
# [1] = CRL2098 osteosarcoma cell growth inhibition, synergistic combos for chromothripsis tumors, BGB or cisplatin IC20 combos (AID 1671454); conditions: CRL2098 osteosarcoma cells, drug combinations, stronger effect = higher value;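 also: cells exposed for 96 h before readout; 0% = vehicle DMSO and 100% = killing by high DMSO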
# [2] = HD-MB03 medulloblastoma cell growth inhibition, synergistic combos for chromothripsis tumors, BGB or cisplatin IC20 combos (AID 1671455; in the data active = inhibition above about 83%;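 also: 0% = vehicle DMSO and 100% = high DMSO as cytotoxic control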); conditions: HD-MB03 medulloblastoma cells, stronger effect = higher value
# [3] = UWB1.289 ovarian carcinoma cell growth inhibition, synergistic combos for chromothripsis tumors, BGB or cisplatin combos (AID 1671456); conditions: UWB1.289 ovarian carcinoma cells, stronger effect = higher value;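 also: cells exposed to compound for four days; 0% = vehicle DMSO and 100% = killing by high DMSO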
# [4] = LFS_MB_2R medulloblastoma cell growth inhibition, synergistic combos for chromothripsis tumors, cisplatin combos (AID 1671457); conditions: LFS_MB_2R medulloblastoma cells, stronger effect = higher value;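 also: cells exposed to compound for four days before readout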
# [5] = MDA-MB-436 breast carcinoma cell growth inhibition, synergistic combos for chromothripsis tumors, BGB or cisplatin combos (AID 1671458; call rule not given here;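 also: cells exposed for 96 hours; 0% = vehicle DMSO and 100% = killing by high DMSO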); conditions: MDA-MB-436 breast carcinoma growth inhibition, drug combinations, stronger effect = higher value
# [6] = UWB1.289_BRCA1 ovarian cancer growth, cell-based, BGB or cisplatin combinations (AID 1671459); conditions: UWB1.289 BRCA1 ovarian carcinoma, drug combinations, stronger effect = higher value
# [7] = human astrocyte viability loss, single and combined drugs, cytotoxicity control for chromothriptic childhood tumor combination screen, cell-based, BGB or cisplatin IC20 combos (AID 1671460); conditions: Human astrocytes, drug combinations, stronger effect = higher value;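 also: cells exposed to compounds for 96 hours before viability readout; 0% = vehicle and 100% = killing control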
# [8] = growth inhibition of BT084 medulloblastoma cells, cell-based, ICGC_MB145, cisplatin and BGB IC40 combos (AID 1671461); conditions: drug combinations, stronger effect = higher value;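 also: cells exposed to drugs for 96 hours; 0% = vehicle DMSO and 100% = high DMSO full killing control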
# [9] = growth inhibition of RCMB18 medulloblastoma cells, cell-based, cisplatin and BGB IC40 combos (AID 1671462); conditions: stronger effect = higher value;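 also: cells exposed to compound for four days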
# [10] = growth inhibition of CRL1545 osteosarcoma cells, cell-based, cisplatin and BGB IC20 combos (AID 1671464); conditions: stronger effect = higher value;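 also: cells exposed to compound for 96 hours before readout; 0% = vehicle DMSO and 100% = high DMSO killing control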
# [11] = LFS_MB_P medulloblastoma growth inhibition, cell-based, chromothripsis tumors, cisplatin or BGB combos (AID 1671449); conditions: LFS_MB_P medulloblastoma cells;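 also: cells exposed for 96 hours; 0% = vehicle DMSO and 100% = killing by high DMSO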
# [12] = HDN33 neuroblastoma growth inhibition, cell-based, chromothripsis tumors, cisplatin or BGB combos (AID 1671450); conditions: HDN33 neuroblastoma cells, stronger effect = higher value;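 also: cells exposed to compound for four days; 0% = vehicle DMSO and 100% = cell killing by high DMSO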
# [13] = ICB984 medulloblastoma cell growth inhibition, synergistic combos for chromothripsis tumors, cisplatin or BGB combos (AID 1671451; call rule not given here;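 also: cells exposed for 96 hours before readout; 0% = vehicle DMSO and 100% = killing by high DMSO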); conditions: ICB984 medulloblastoma cells, drug combinations, stronger effect = higher value
# [14] = LFS_MB_1R medulloblastoma cell growth inhibition, synergistic combos for chromothripsis tumors, cisplatin or BGB combos (AID 1671452); conditions: LFS_MB_1R medulloblastoma cells, stronger effect = higher value;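 also: cells exposed for 96 hours before readout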
# [15] = HTB85 osteosarcoma cell growth inhibition, synergistic combos for chromothripsis tumors, BGB or cisplatin IC20 combos (AID 1671453); conditions: HTB85 osteosarcoma cells, drug combinations, stronger effect = higher value;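 also: cells exposed for 96 hours before readout; 0% = vehicle DMSO and 100% = high DMSO killing control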
# [16] = measured here: combination with BGB at IC20, at 0.5 µM
# [17] = measured here: combination with cisplatin at IC20, at 0.5 µM
# [18] = measured here: combo with BGB at IC20, at 0.5 µM
# [19] = measured here: combo with cisplatin at IC20, at 0.5 µM
# [20] = measured here: inhibition with BGB combination, at 0.05 µM
# [21] = measured here: inhibition with cisplatin combination, at 0.05 µM
# [22] = measured here: combination with cisplatin, at 0.5 µM
# [23] = measured here: combination with cisplatin, at 5 µM
# [24] = measured here: BGB combination, at 0.5 µM
# [25] = measured here: BGB combination, at 5 µM
# [26] = measured here: cisplatin combination, at 0.5 µM
# [27] = measured here: cisplatin combination, at 5 µM
# [28] = BGB combination, concentration series, at 5 µM
# [29] = cisplatin combination, concentration series, at 5 µM
# [30] = measured here: combo with BGB IC20, at 0.5 µM
# [31] = measured here: combo with cisplatin IC20, at 0.5 µM
# [32] = cisplatin combination, at 0.5 µM
# [33] = measured here: BGB IC40 combination 0.05 uM, at 0.05 µM
# [34] = measured here: BGB IC40 combination, at 0.05 µM
# [35] = measured here: with BGB IC20 combination, at 0.5 µM
# [36] = measured here: with cisplatin IC20 combination, at 0.5 µM
# [37] = measured here: combination with BGB IC40, at 0.05 µM
compound,measurement,setting,value
CC[C@H](C)[C@@H]([C@@H](CC(=O)N1CCC[C@H]1[C@H](OC)[C@@H](C)C(=O)N[C@@H](Cc1ccccc1)C(=O)O)OC)N(C)C(=O)[C@@H](NC(=O)[C@@H](NC)C(C)C)C(C)C (H-[NMeV]V[Dil][Dolaproine]F-OH),inhibition,[1]; at 0.5 µM,35% (inactive)
same,inhibition,[1]; [16],36.6%
same,inhibition,[1]; [17],9.03%
same,inhibition,[2]; at 0.5 µM,43.8% (inactive)
same,inhibition,[2]; [18],44.1%
same,inhibition,[2]; [19],39.9%
same,inhibition,[3]; at 0.5 µM,20.2% (inactive)
same,inhibition,[3]; [20],-13%
same,inhibition,[3]; [21],-3.2%
same,inhibition,[4]; at 0.5 µM,-9.71% (inactive)
same,inhibition,[4]; [22],-31.2%
same,inhibition,[4]; [23],-10.7%
same,inhibition,[5]; at 0.5 µM,50.1% (inactive)
same,inhibition,[5]; [24],39.8%
same,inhibition,[5]; [25],58%
same,inhibition,[5]; [26],45.4%
same,inhibition,[5]; [27],73.6%
same,inhibition,[6]; [28],49.3%
same,inhibition,[6]; at 0.5 µM,26.4% (inactive)
same,inhibition,[6]; [29],53.2%
same,inhibition,[7]; at 0.5 µM,31.9% (inactive)
same,inhibition,[7]; [30],39.5%
same,inhibition,[7]; [31],19.9%
same,inhibition,[8]; at 0.5 µM,7.92% (inactive)
same,inhibition,[8]; [32],-4.86%
same,inhibition,"[8]; cisplatin combination, at 5 µM",-10.9%
same,inhibition,[8]; [33],-19.9%
same,inhibition,"[8]; single agent, at 5 µM",67.2%
same,inhibition,[9]; at 0.5 µM,-11.8% (inactive)
same,inhibition,"[9]; cisplatin combo, at 5 µM",17%
same,inhibition,[9]; [34],-3.82%
same,inhibition,[9]; [22],-17.8%
same,inhibition,"[9]; single agent, at 5 µM",17.3%
same,inhibition,[10]; at 0.5 µM,42.9% (inactive)
same,inhibition,[10]; [35],47.9%
same,inhibition,[10]; [36],39.4%
same,inhibition,"[10]; single agent, at 0.05 µM",-9.33%
same,inhibition,"[10]; single agent, at 5 µM",84.4%
CCCCNNC(=O)c1ccc(Br)cc1,inhibition,"[11]; at 0.5 µM, stronger effect = higher value",-28.6% (inactive) and -13.6% (inactive)
same,inhibition,"[11]; measured here: combination with BGB IC20, at 0.005 µM",-3.01% and -23.3%
same,inhibition,"[11]; measured here: combination with BGB IC40, at 0.005 µM",-22.6% and -43.3%
same,inhibition,[11]; [37],-0.924% and -28%
same,inhibition,"[11]; measured here: combination with cisplatin, at 0.5 µM, stronger effect = higher value",-32% and -11.5%
same,inhibition,"[11]; measured here: combination with cisplatin, at 5 µM, stronger effect = higher value",-36.2% and 31.8%
same,inhibition,"[12]; BGB combo, at 5 µM",-6.55% and 1.44%
same,inhibition,[12]; at 0.5 µM,0.02% (inactive) and -19.7% (inactive)
same,inhibition,"[12]; cisplatin combo, at 5 µM",13.1% and 50.6%
same,inhibition,[12]; [35],3.17% and -28.2%
same,inhibition,[12]; [36],-1.75% and -2.85%
same,inhibition,"[12]; single agent, at 5 µM",4.48% and -2.92%
same,inhibition,"[13]; BGB IC20 combo, at 0.005 µM",-0.717% and -27.2%
same,inhibition,"[13]; BGB IC40 combo, at 0.005 µM",-41.6% and -37.1%
same,inhibition,"[13]; BGB IC40 combo, at 0.05 µM",-16% and 7.68%
same,inhibition,[13]; at 0.5 µM,-18.8% (inactive) and -23.4% (inactive)
same,inhibition,"[13]; cisplatin combo, at 0.05 µM",-20.6% and 3.05%
same,inhibition,"[13]; cisplatin combo, at 0.5 µM",-33.8% and -35%
same,inhibition,"[13]; cisplatin combo, at 5 µM",-37.9% and -23%
same,inhibition,"[13]; measured here: 5 uM single agent, at 5 µM",-7.59% and -16.8%
same,inhibition,[14]; at 0.5 µM,-6.14% (inactive) and -24.9% (inactive)
same,inhibition,[14]; [37],-4.43% and -39.3%
same,inhibition,[14]; [22],15.7% and -27.4%
same,inhibition,[14]; [23],-45.3% and 33.7%
same,inhibition,[15]; at 0.5 µM,-6.38% (inactive) and -12% (inactive)
same,inhibition,"[15]; measured here: with BGB IC20, at 0.5 µM",-9.67% and -6.58%
same,inhibition,"[15]; measured here: with BGB IC20, at 5 µM",-16.5% and 39.7%
same,inhibition,"[15]; measured here: with cisplatin IC20, at 0.5 µM",-16.9% and -17.5%
same,inhibition,"[15]; measured here: with cisplatin IC20, at 5 µM",-4.96% and 37.1%
same,inhibition,"[15]; single agent, at 5 µM",0.402% and 2.14%
same,inhibition,[1]; at 0.5 µM,-42.1% (inactive) and -78.1% (inactive)
same,inhibition,[1]; [16],-11% and -84.3%
same,inhibition,[1]; [17],-47% and -80.1%
same,inhibition,[2]; at 0.5 µM,-7.76% (inactive) and -11.7% (inactive)
same,inhibition,[2]; [18],-11.6% and -15%
same,inhibition,[2]; [19],-8.41% and -15%
same,inhibition,[3]; at 0.5 µM,-8.32% (inactive) and -3.86% (inactive)
same,inhibition,[3]; [20],-23.9% and -19.8%
same,inhibition,[3]; [21],-10.7% and -18.7%
same,inhibition,[4]; at 0.5 µM,-9.05% (inactive) and -20.7% (inactive)
same,inhibition,[4]; [22],-22% and -6.47%
same,inhibition,[4]; [23],-14.2% and 13.9%
same,inhibition,[5]; at 0.5 µM,-12.3% (inactive) and -16% (inactive)
same,inhibition,[5]; [24],-20.8% and -8.47%
same,inhibition,[5]; [25],-14.9% and -12.9%
same,inhibition,[5]; [26],-6.74% and -30.9%
same,inhibition,[5]; [27],-0.941% and -3.8%
same,inhibition,[6]; [28],6.4% and 33.8%
same,inhibition,[6]; at 0.5 µM,-7.63% (inactive) and -13.8% (inactive)
same,inhibition,[6]; [29],26% and 52.3%
same,inhibition,[7]; at 0.5 µM,8.76% (inactive) and -0.16% (inactive)
same,inhibition,[7]; [30],10.6% and 7.19%
same,inhibition,[7]; [31],16.8% and 11.7%
same,inhibition,[8]; at 0.5 µM,-6.87% (inactive) and -6.41% (inactive)
same,inhibition,[8]; [32],-5.88% and 9.41%
same,inhibition,"[8]; cisplatin combination, at 5 µM",5.88% and 9.57%
same,inhibition,[8]; [33],-2.71% and -30.8%
same,inhibition,"[8]; single agent, at 5 µM",3.58% and 5.96%
same,inhibition,[9]; at 0.5 µM,-14.6% (inactive) and -4.43% (inactive)
same,inhibition,"[9]; cisplatin combo, at 5 µM",-8.38% and 43.4%
same,inhibition,[9]; [34],-7.86% and -8.38%
same,inhibition,[9]; [22],-0.38% and 8.6%
same,inhibition,"[9]; single agent, at 5 µM",-15.8% and 24%
same,inhibition,[10]; at 0.5 µM,-8.18% (inactive) and -0.65% (inactive)
same,inhibition,[10]; [35],-10.3% and -18.8%
same,inhibition,[10]; [36],-7.12% and 6.96%
same,inhibition,"[10]; single agent, at 0.05 µM",-17.3% and -29.7%
same,inhibition,"[10]; single agent, at 5 µM",-21.8% and -15.7%
